Screening data as filed in PubChem BioAssay.
This excerpt belongs to a sample that is enriched for hits.
CD40 NFkB inh – inhibitors of CD40-induced NF-kB signaling, primary screen, BL2 cells, luciferase reporter, single point. AID 1053188, 2014. 83,000 compounds, 0.94% hits. inhibition, % at 10 µM. CD40L-induced, 4 h;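 active = mean inhibition of at least 50% with a set share of replicates also reaching that level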;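 also: 0% = neutral control wells and 100% = IKK inhibitor VII at 50 µM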
Numbers without * were called inactive; + = active, no number; ! = a repeat was not active; [ ] = remark or other dose.

SMILES	CD40 NFkB inh
N#C[C@H]1[C@H](c2ccccc2)[C@H](CO)N1S(=O)(=O)c1cccc(F)c1	2.1[25 µM]
CN(C)CC(=O)N1[C@H](C#N)[C@@H](c2ccc(-c3cccc(C(=O)N(C)C)c3)cc2)[C@@H]1CO	-16.4[25 µM]
CCOC(=O)c1c(NC(=O)CN2CCCCC2)sc(CN(C)C)c1-c1ccccc1	23.1
C[C@@H]1CN([C@@H](C)CO)C(=O)c2cc(NC(=O)Nc3ccc(C(F)(F)F)cc3)ccc2O[C@@H](C)CCCCO[C@@H]1CN(C)CC1CCCCC1	12.4[25 µM]
O=C(NCCc1ccncc1)[C@H]1N[C@H]2c3ccc(/C=C/c4ccccc4)c(=O)n3C[C@H]2[C@@H]1CO	-6.2[25 µM]
COc1ccccc1N(C(C)=O)C1=C(Cl)C(=O)c2ccccc2C1=O	100.6*
Nc1ncnc(Nc2ccccn2)c1[N+](=O)[O-]	8.4
O=C(NC1CCCC1)[C@@H]1[C@@H](CO)[C@@H]2Cn3c(ccc(C4=CCCCC4)c3=O)[C@H]1N2CC1CC1	2.8[25 µM]
COc1ccc(/C=N/NC(=O)c2nonc2C)cc1	63.9*
Cn1cnc(CCNC(=O)C[C@@H]2CC[C@@H]3[C@H](COC[C@H](O)CN3C(=O)Nc3ccc(C(F)(F)F)cc3)O2)c1	5.0[25 µM]
COc1ccc(S(=O)(=O)N(C)C[C@@H]2Oc3ccc(NC(=O)Nc4ccc(C(F)(F)F)cc4)cc3C(=O)N([C@H](C)CO)C[C@@H]2C)cc1	37.6[25 µM]
C[C@H](NC(=O)N(C)C[C@H]1OCc2ccccc2-c2ccccc2C(=O)N([C@H](C)CO)C[C@H]1C)c1ccccc1	-10.7[25 µM]
COc1cc(CN2[C@@H]3CNC[C@H]2C3c2ccc(-c3ccccc3C)cc2)cc(OC)c1 (some centres not stated)	-5.4
CC(=O)Nc1ccc2oc(-c3ccccc3)nc2c1	-1.8
O=C(c1ccco1)N(CCC(c1ccccc1)c1ccco1)Cc1ccccc1 (configuration not stated)	-1.4
O=C(c1cccnc1)N1C[C@H]2[C@@H](c3ccccc31)[C@H](CO)N2C(=O)Nc1ccccc1Cl	1.3
CCCNC(=O)C[C@H]1CC[C@@H]2[C@H](COC[C@H](O)CN2C(=O)c2ccc(F)cc2)O1	-14.3[25 µM]
C[C@H]1CN([C@@H](C)CO)C(=O)c2ccccc2-c2ccccc2CO[C@@H]1CN(C)C(=O)Nc1cccc(C(F)(F)F)c1	10.4[25 µM]
O=C1c2cccnc2C(=O)N1C1CCCCC1	8.3
CCCNC(=O)N1[C@H](CO)[C@H]2c3ccccc3N(C(=O)Nc3ccccc3)C[C@H]21	-18.5
COc1ccc(C=C(C(C)=O)C(=O)c2ccccc2)cc1	2.9
O=C(NCC[C@@H]1CC[C@H](NC(=O)C2CCCC2)[C@H](CO)O1)Nc1ccc(Cl)cc1	-35.2
Cc1ccnc(NC(=O)c2ccc(OCC3CCCO3)cc2)c1 (configuration not stated)	86.8*
CO[C@H]1CN(C)C(=O)c2cc(NC(=O)C3CCCC3)ccc2OC[C@@H](C)N(C)C[C@@H]1C	0.5
CCS(=O)(=O)N1CC2(CN(C(=O)NC(C)C)[C@H](CO)c3c2c2ccc(OC)cc2n3C)C1	-3.5[25 µM]
SMILES	CD40 NFkB inh
N#C[C@@H]1[C@H](c2ccc(-c3cccc(F)c3)cc2)[C@H](CO)N1C(=O)NC1CCCC1	22.4[25 µM]
c1ccc(-c2noc(-c3ccncc3)n2)nc1	-47.1
COc1cccc(C(=O)N2C[C@H]3[C@@H](c4ccccc42)[C@H](CO)N3C(=O)c2ccc(F)cc2)c1	-3.3
COc1ccc(NC(=O)Nc2ccc3c(c2)[C@H]2C[C@@H](CC(=O)NC4CCCC4)O[C@@H](CO)[C@H]2O3)cc1	2.5
COc1ccccc1CN1[C@@H]2c3ccc(C4=CCCC4)c(=O)n3C[C@H]1[C@H](CO)[C@H]2C(=O)N(C)C	-2.7[25 µM]
CN1CCN(C(=O)C[C@@H]2CC[C@H]3[C@@H](COC[C@@H](O)CN3C(=O)Nc3ccc4c(c3)OCO4)O2)CC1	+[25 µM]
O=C(c1ccccn1)N1C[C@H]2[C@@H](c3ccccc31)[C@H](CO)N2C(=O)C1CCCCC1	-4.5[25 µM]
C(=C\c1ccc(C2[C@H]3CNC[C@@H]2N3CC2CCOCC2)cc1)/c1ccccc1 (some centres not stated)	-10.1[25 µM]
COc1cccc(S(=O)(=O)N(C)C[C@H]2OCc3ccccc3-c3ccccc3C(=O)N([C@@H](C)CO)C[C@H]2C)c1	-18.5[25 µM]
C[C@H](CO)N1C[C@H](C)[C@H](CN(C)C(=O)Nc2cccc(Oc3ccccn3)c2)OCc2cn(nn2)CCCC1=O	-6.9[25 µM]
Cc1cc(N)c(C)c([N+](=O)[O-])c1C	7.3
CN1C(=O)c2cc(NC(=O)c3cccc(F)c3)ccc2OC[C@H]2O[C@H](CC(=O)NCC3CC3)CC[C@H]21	4.7
Cc1ccccc1S(=O)(=O)/N=C(/Nc1nc2ccccc2s1)c1ccccc1	-78.1
CC1(C)CC(C(CC(=O)O)c2ccccc2)CCO1 (configuration not stated)	-3.2
Cc1ccccc1S(=O)(=O)N1[C@@H]2CNC[C@H]1[C@@H]2c1ccc(-c2ccc(C#N)cc2)cc1	8.3[25 µM]
COc1ccc(-c2ccc([C@@H]3[C@@H](CO)N(C(=O)c4cccc(F)c4)[C@H]3C#N)cc2)cc1	-17.7[25 µM]
CC(=NNC(=S)N1CCN(c2ccccn2)CC1)c1nccs1	77.7*
O=C(C1CCC1)N1C[C@H]2[C@@H](c3ccccc31)[C@@H](CO)N2C(=O)c1ccccc1	5.5
COc1ccc(C(=O)CCN2CCc3cc(OC)c(OC)cc3C2)cc1	50.4*
CCN(CC)c1ccc(C(NC(=O)C(C)C)c2ccc3cccnc3c2O)cc1 (configuration not stated)	75.4*
CCC(=O)N1[C@H](CN(C(C)C)S(C)(=O)=O)[C@H](c2ccccc2)[C@@H]1CO	5.4[25 µM]
CCC(=O)N1C[C@@H](O)COC[C@@H]2O[C@H](CC(=O)NCc3ccc(Oc4ccccc4)cc3)CC[C@H]21	3.2[25 µM]
Cc1ccc2nc(N(CCCN(C)C)C(=O)CS(=O)(=O)c3ccccc3)sc2c1	2.0
CCCC(=O)Nc1ccc(Br)c(Cl)c1	8.7
CC(=O)N1[C@H](CO)[C@H](c2ccc(C#CC3CCCCC3)cc2)[C@H]1CNCC(C)C	6.4[25 µM]
SMILES	CD40 NFkB inh
N#Cc1cccc(-c2ccc([C@@H]3[C@H](CO)N4CCCCN(C(=O)Nc5cccc(F)c5)C[C@@H]34)cc2)c1	91.7*[25 µM]
CN(C)C(=O)[C@@H]1[C@@H](CO)[C@@H]2Cn3c(cccc3=O)[C@H]1N2CC1CCCC1	2.3[25 µM]
C[C@H](CO)N1C[C@H](C)[C@@H](CN(C)S(=O)(=O)Cc2ccccc2)OCc2ccccc2-c2c(n(C)c3ccccc23)C1=O	9.6
O=C(C1CCCCC1)N1CCCn2c1nc1ccccc12	9.4
Cc1onc(-c2ccccc2Cl)c1-c1nc(-c2ccccn2)no1	5.6
CC(C)NC(=O)N1[C@H](C#N)[C@@H](c2ccc(C#CC3CCCC3)cc2)[C@@H]1CO	-6.8
C[C@H](CO)N1C[C@H](C)[C@@H](CN(C)S(=O)(=O)c2ccc(Cl)cc2)OCCCC[C@H](C)Oc2ccc(NC(=O)CCCN(C)C)cc2C1=O	8.7
COc1ccccc1C(=O)Nc1ccc2c(c1)C(=O)N(C)[C@H]1CC[C@H](CC(=O)Nc3cccc(C(C)C)c3)O[C@@H]1CO2	56.7*[25 µM]
